Reference: PubChem BioAssay
Calls of active or inactive are those of the source.

Experiments:
[1] = compound effects on lung adenocarcinoma cell viability – A549, calcein-AM fluorescence, 48 h, basal, profiling panel (AID 1162); details: higher = more signal
[2] = compound effects on differentiated 3T3-L1 adipocyte viability – cell-based, 3T3-L1 adipocytes, calcein-AM fluorescence, 48 h, basal, profiling panel (AID 1163); details: 3T3-L1 adipocytes viability, higher = more signal
[3] = compound effects on hepatocellular carcinoma cell viability – HepG2, calcein-AM fluorescence, 48 h, basal, profiling panel (AID 1164); details: higher = more signal
[4] = compound effects on multiple myeloma cell viability – MM1S, calcein-AM fluorescence, 48 h, basal, profiling panel (AID 1165); details: higher = more signal;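 further: viability of MM1S multiple myeloma cells under basal unstimulated conditions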
[5] = calcein-AM signal in unstimulated myeloma cells – cell-based, calcein-AM fluorescence, 48 h, PK04 Diversity Set, profiling panel (AID 1166); details: RPMI8226 myeloma viability, higher = more signal;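 further: cells grown under basal conditions without added stimulus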
[6] = JC-1 mitochondrial signal, unstimulated HepG2 cells – cell-based, JC-1 fluorescence, 24 h, 100 nL compound, profiling panel (AID 1167); details: HepG2 mitochondrial potential, higher = more signal
[7] = JC-1 mitochondrial signal, unstimulated adipocytes – cell-based, JC-1 fluorescence, 3T3-L1 adipocytes, 24 h, 100 nL compound, profiling panel (AID 1168); details: JC-1 mitochondrial fluorescence, higher = more signal, called active from +8 up or from −8 down
[8] = JC-1 mitochondrial signal, unstimulated myeloma cells – cell-based, JC-1 fluorescence, RPMI8226, 24 h, 100 nL compound, profiling panel (AID 1169); details: JC-1 mitochondrial potential fluorescence, higher = more signal
[9] = JC-1 mitochondrial signal, unstimulated MM1S myeloma – cell-based, JC-1 fluorescence, 24 h, 100 nL compound, profiling panel (AID 1170); details: MM1S mitochondrial potential, higher = more signal
[10] = resazurin metabolic signal in A549 cells – cell-based, resazurin fluorescence, 24 h, PK04 Diversity Set, profiling panel (AID 1171); details: A549 viability, higher = more signal, called active from +8 up or from −8 down
Further: test concentration not given here.

Row | Compound | z-score [1] | z-score [2] | z-score [3] | z-score [4] | z-score [5] | z-score [6] | z-score [7] | z-score [8] | z-score [9] | z-score [10]
1 | COC(=O)C/C=C/C[C@]1(O)C(=O)N(C)c2ccccc21 | 1.59 | 0.349 | 1.39 | 0.672 | -0.419 | 1.25 | -0.694 (inactive) | -0.838 | 2.2 | 0.946 (inactive)
2 | C[N+](C)(C)CCCCCCNC(=O)[C@@H]1C[C@@H]2C(=O)N3CCC[C@H]3C(=O)N2[C@@H]1c1ccc(O)cc1 | -0.134 | -0.329 | -0.526 | -0.403 | -0.106 | -1 | -0.362 (inactive) | -0.101 | -0.637 | 1.78 (inactive)
3 | C[N+](C)(C)CCCC[C@@H]1NC(=O)[C@@H]2C[C@H](C(=O)NCCCCCCN)[C@H](c3cccc(OCCO)c3)N2C1=O | -0.148 | 1 | 0.649 | 0.651 | -0.013 | 0.746 | -0.17 (inactive) | -0.711 | 0.246 | -0.518 (inactive)
4 | COc1ccccc1CN1C(=O)c2ccccc2[C@](Cc2ccccc2I)(C(=O)O)[C@@H]1c1ccc(CO)cc1 | 1.14 | -1.03 | 0.235 | -0.616 | -1.7 | -0.199 | -0.205 (inactive) | -0.151 | -0.177 | -0.17 (inactive)
5 | COc1ccc(CCNC(=O)[C@@]2(c3ccc([N+](=O)[O-])cc3)CC(=O)N(C3CCCCC3)[C@@H]2c2ccc(CO)cc2)cc1 | 2.41 | 0.414 | 1.12 | 0.547 | 0.841 | 2.85 | -0.171 (inactive) | 0.562 | 0.954 | 1.28 (inactive)
6 | COCCOC(=O)N1C(=O)[C@@]2(c3cc(C#CC4(O)CCCCCC4)ccc31)[C@H](C(=O)Nc1nc3ccccc3s1)[C@H]1C(=O)O[C@H](c3ccccc3)[C@H](c3ccccc3)N1[C@@H]2c1ccc(O)cc1 | 0.638 | -0.457 | 0.74 | -0.227 | -2.46 | -3.17 | -0.421 (inactive) | -0.897 | -0.897 | -0.436 (inactive)
7 | CC(=O)NCCCC[C@@H]1NC(=O)[C@@H]2C[C@H](C(=O)NCCCCCN)[C@H](c3ccc(O)cc3)N2C1=O | -0.185 | 0.42 | -0.512 | -0.449 | -0.131 | 0.651 | -0.00185 (inactive) | -0.673 | 0.774 | -1.42 (inactive)
8 | C=CCNC(=O)[C@H]1[C@@H]2C(=O)O[C@@H](c3ccccc3)[C@@H](c3ccccc3)N2[C@@H](c2ccccc2OCCO)[C@]12C(=O)N(C(=O)OCCOC)c1ccc(C#CC3(O)CCCCCC3)cc12 | -0.293 | 0.905 | -0.0307 | -3.15 | -4.56 | -0.341 | 1.18 (inactive) | -1.14 | -1.7 | -2.4 (inactive)
9 | COc1cc(NN2C(C(O)c3ccco3)C=CC3C(=O)N(C)C(=O)C32)cc(OC)c1OC (stereo not given) | -1.2 | -0.615 | -0.827 | 0.032 | 0.134 | -1.01 | -0.892 (inactive) | -0.573 | 0.314 | -1.41 (inactive)
10 | CC(C)N1C(=O)c2ccccc2[C@@H](C(=O)NCCN2CCOCC2)[C@@H]1c1ccc(CO)cc1 | 0.281 | -0.973 | 0.135 | -0.551 | 0.165 | -0.247 | -1.26 (inactive) | 0.772 | 0.113 | 0.175 (inactive)
11 | CCOC(=O)C=Cc1cccc(C)c1O | -0.877 | 0.407 | -0.833 | -0.536 | -0.731 | -0.768 | -0.0308 (inactive) | -0.642 | -1.16 | -0.871 (inactive)
12 | COC(=O)[C@@]1(Cc2ccc(OC)cc2)[C@H]2c3cc(C(=O)N4CCCC4)n(CCc4c[nH]c5ccc(OC)cc45)c3C[C@H]2CN1C(=O)c1ccccc1 | -1.19 | -0.791 | -0.636 | -1.52 | -3.62 | -0.205 | -1.04 (inactive) | -0.819 | -1.86 | -2.3 (inactive)
13 | COC(=O)C(CC#Cc1ccc2c(c1)[C@]1(C(=O)N2)[C@H](c2ccc(O)cc2)N2[C@H](c3ccccc3)[C@H](c3ccccc3)OC(=O)[C@H]2[C@@H]1C(=O)NC[C@H](O)c1ccccc1)C(=O)OC | -0.857 | -0.909 | -0.045 | -1.58 | -1.83 | -2.42 | -0.837 (inactive) | -0.829 | -0.633 | -0.407 (inactive)
14 | COC(=O)[C@@]1(Cc2ccc(F)cc2)[C@H]2c3cc(C(=O)N(C)C)n(CCc4ccc(OC)c(Br)c4)c3C[C@H]2CN1C(=O)c1ccccc1 | -2.25 | 0.0834 | -1.42 | -3.29 | -4.63 | -1.68 | -0.662 (inactive) | -0.812 | -2.89 | -2.93 (inactive)
